# Active and inactive are the calls of the source. How the calls were made is not given here.
# Biological target: Pantothenate synthetase (Mycobacterium tuberculosis (strain ATCC 25618 / H37Rv)) (UniProt P9WIL5)
# Experiment: Coupled enzyme confirmation of inhibitors against recombinant Mtb PanC (AID 375);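 further: 0% = full reaction with vehicle and 100% = no enzyme background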
# Conditions: coupled enzyme assay; at 10 µM, active compounds read high
# Pantothenate synthetase (Mycobacterium tuberculosis (strain ATCC 25618 / H37Rv)), sequence (P9WIL5 whole entry, looked up): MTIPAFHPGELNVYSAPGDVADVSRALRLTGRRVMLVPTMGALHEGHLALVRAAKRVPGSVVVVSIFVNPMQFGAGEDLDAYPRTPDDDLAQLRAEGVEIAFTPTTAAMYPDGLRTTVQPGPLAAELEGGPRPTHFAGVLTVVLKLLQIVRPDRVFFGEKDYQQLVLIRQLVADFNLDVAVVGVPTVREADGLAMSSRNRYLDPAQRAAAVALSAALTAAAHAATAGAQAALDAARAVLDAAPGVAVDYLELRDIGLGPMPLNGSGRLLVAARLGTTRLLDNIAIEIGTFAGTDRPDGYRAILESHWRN
row,Compound,inhibition
1,CCN(Cc1nc2cc(OC)c(OC)cc2c(=O)[nH]1)C(=O)c1ccc(S(=O)(=O)N(C)C)cc1,0% (inactive)
2,CCOC(=O)c1cnc(-n2nc(C)cc2C)nc1Nc1cccc(C(C)=O)c1,0% (inactive)
3,CCOC(=O)CN1C(=O)C(=O)c2cccc(C)c21,0% (inactive)
4,CC(C)OC(=O)c1cccc(C(=O)O)n1,4% (inactive)
5,O=C(NCC1CCCO1)C1CCCN(Cc2cnn(-c3ccccc3)c2-n2cccc2)C1 (centres undefined),0% (inactive)
6,CC(C)Sc1nc2c(c(=O)n1-c1ccc(F)cc1)SCC2,1% (inactive)
7,CCn1c(C(=O)N2CCCC(C(=O)O)C2)cc2sccc21 (centres undefined),11% (inactive)
8,CCOCC(=O)Nc1nc2c(s1)C(=O)CC(C)(C)C2,5% (inactive)
9,CCOC(=O)c1[nH]c(CSc2nnc(-c3ccncc3)n2CCOC)c(C(=O)OCC)c1C,3% (inactive)
10,CCOCCCNC(=O)C(c1ccc(C)cc1)N(Cc1ccc2c(c1)OCO2)C(=O)c1cnccn1 (centres undefined),0% (inactive)
11,S=c1[nH]nc(-c2ccco2)n1-c1cccc2ccccc12,0% (inactive)
12,O=C(Cn1c(=O)[nH]c2ccsc2c1=O)N1CCN(c2ccc(F)cc2)CC1,0% (inactive)
13,CCOC(=O)N1CCN(C(=O)CSc2nnc(Cc3ccccc3)o2)CC1,0% (inactive)
14,O=C(Cc1cccs1)Nc1ccccc1C(=O)O,4% (inactive)
15,COc1ccc(-n2nc(C(=O)NCC(=O)NCC3CCCO3)c3ccccc3c2=O)cc1 (centres undefined),0% (inactive)
16,Cc1ccc(C(c2sc3nc(C)nn3c2O)N2CC(C)OC(C)C2)cc1 (centres undefined),0% (inactive)
17,CN(C1CCCCC1)S(=O)(=O)c1ccc(NC(=O)c2ccco2)cc1,0% (inactive)
18,O=C(CCNS(=O)(=O)c1cccs1)Nc1ccccc1F,3% (inactive)
19,C1CCC(C(CC2CCCCN2)C2CCCCC2)CC1 (centres undefined),3% (inactive)
20,CN1CCc2nc(SCC(=O)Nc3ccc(F)cc3)c(C#N)cc2C1,8% (inactive)

row,Compound,inhibition
1,COc1ccc([C@@H]2Sc3ccccc3N(CCN(C)C)C(=O)[C@@H]2OC(C)=O)cc1,2% (inactive)
2,O=C1C2C3C=CC(C3)C2C(=O)N1Cc1ccccc1 (centres undefined),6% (inactive)
3,CN(C)c1ccc(NC(=O)Cn2cc3c(n2)CCCC3)cc1,0% (inactive)
4,Cc1nc2sc(C(c3cccc(F)c3)N3CCC(C)CC3)c(O)n2n1 (centres undefined),0% (inactive)
5,c1ccc(CCn2nnnc2CN2CCN(C3CCCC3)CC2)cc1,2% (inactive)
6,CCCCc1c(O)nc(SCCN(C)C)n(-c2ccccc2)c1=O,0% (inactive)
7,COc1ccc(S(=O)(=O)NCC(=O)N(CC(=O)NCC2CCCO2)c2ccccc2C)cc1 (centres undefined),8% (inactive)
8,COc1ccc(S(=O)(=O)NCCC(=O)NC2CCCCCCC2)cc1,0% (inactive)
9,CCOC(=O)C(CC)(CCC(=O)O)c1csc(N)n1 (centres undefined),0% (inactive)
10,CC(C)(C)n1ncc2c(=O)n(CC(=O)NCc3ccc(F)cc3)cnc21,4% (inactive)
11,COc1cc2c(cc1OC)CN(C(=O)COc1ccc(C)c(C)c1)CC2,1% (inactive)
12,O=C(Cn1c(=O)oc2ccccc21)N1CCN(c2ccccc2)CC1,0% (inactive)
13,CCOc1ccccc1C(=O)NCc1ccc2c(c1)OCO2,4% (inactive)
14,c1ccc(Cn2nnnc2C(c2cccs2)N2CCSCC2)cc1 (centres undefined),0% (inactive)
15,CCNC(=O)N1c2ccc(OCC)cc2C(C)=CC1(C)C,0% (inactive)
16,CCOC(=O)N1CCN(C(=O)CN(c2ccc(C)cc2)S(=O)(=O)c2c(C)noc2C)CC1,0% (inactive)
17,Cc1ccc(S(=O)(=O)N2CCN(C(=O)CN3C(=O)NC4(CCOc5ccccc54)C3=O)CC2)cc1 (centres undefined),2% (inactive)
18,CSc1ccc(Cn2nnc(C(=O)NCc3ccccc3)c2N)cc1,0% (inactive)
19,COC(=O)c1ccccc1NC(=O)c1noc2c1CC(C(C)(C)C)CC2 (centres undefined),2% (inactive)

# From PubChem BioAssay
